“And” between values parts separate entries of the source, which are not always exact repeats. Identical values can stand only once. Hit rate of the full screen: of about 16,000 compounds, about 2,600 (16%) were called active. Inconclusive results (about 20%) are left out. The call rests on the fitted dose curve; in most records, active means well fitted curve in the direction sought with a large enough effect; inconclusive means small, poorly fitted or top-dose-only effect, or effect the other way; inactive means no such curve, though single readings can be large or run the other way. The list is a sample of the results. Peptide text beside a SMILES is read from it. * marks the point of attachment. Cbz = O=C(OCc1ccccc1)*
Biological target: Cytochrome P450 2D6 (Homo sapiens) (UniProt P10635)
Test: Cytochrome panel assay with activity outcomes
Conditions: recombinant CYP, pro-luciferin dealkylation, luminescence, p450-cyp2d6; series mostly up to 57.1 µM; activity, negative = inhibition: at the top concentration
On the % scale 0 is the no-effect control and ±100 the full control effect.

Cytochrome P450 2D6 (Homo sapiens), sequence (P10635 whole entry, looked up): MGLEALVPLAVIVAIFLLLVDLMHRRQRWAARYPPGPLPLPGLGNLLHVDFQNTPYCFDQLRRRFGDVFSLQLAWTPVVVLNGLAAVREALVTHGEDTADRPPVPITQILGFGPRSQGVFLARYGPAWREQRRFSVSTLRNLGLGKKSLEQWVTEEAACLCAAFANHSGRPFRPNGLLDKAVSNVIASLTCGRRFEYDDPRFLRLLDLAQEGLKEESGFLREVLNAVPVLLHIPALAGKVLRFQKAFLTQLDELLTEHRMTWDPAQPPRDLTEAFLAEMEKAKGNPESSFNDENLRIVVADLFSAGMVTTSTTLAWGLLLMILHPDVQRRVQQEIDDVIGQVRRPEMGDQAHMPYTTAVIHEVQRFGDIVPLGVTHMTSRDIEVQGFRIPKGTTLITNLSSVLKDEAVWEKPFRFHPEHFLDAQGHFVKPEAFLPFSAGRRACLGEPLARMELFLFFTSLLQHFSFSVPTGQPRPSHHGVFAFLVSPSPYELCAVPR

activity, negative = inhibition, inactive:
COc1ccc(CN2CCN(C(=O)CC(C)C)CC2)c(OC)c1OC -20.4%
COc1ccccc1CNC(=O)C1CCN(S(=O)(=O)N2CC(C)CC(C)C2)CC1 (stereo unspecified) -2.76%
COc1ccc(-n2c(=O)c(-c3cccs3)nc3cnc(N4CCN(C)CC4)nc32)cc1 0.52%
COc1ccc2c(c1)c(=O)oc1c(C)c(OCC(=O)N3CCc4ccccc4C3)ccc12 -30.9%
CCOc1cc(NC(=S)NCC2CCCO2)c(OCC)cc1NC(=O)c1cccc(C)c1 (stereo unspecified) -16.3%
CN(C)C(=O)c1ccc(-c2nccc(NCc3cccnc3)n2)cc1 -5.03%
O=C(Nc1cccc(F)c1)N1CC[C@@]2(CCCNC2)C1 0.0719%
COc1ccc(Oc2ncc3nc(-c4ccc(F)cc4)c(=O)n(Cc4cccs4)c3n2)cc1 -1.7%
CCOC(=O)CC(=O)CSc1nc(-c2ccccc2)cc(-c2ccc(Cl)cc2)c1C#N 9.93%
O=[N+]([O-])c1ccccc1N=Nc1c(O)[nH]c2ccc(S(=O)(=O)O)cc12 -12.1% [at 11.4 µM]
CC(C)OC(=O)c1cccc(C(=O)Oc2ccc(Br)cc2)n1 17.4%
CCOC(=O)CSc1cc(=O)n(C)c2cc(Cl)ccc12 -1.96%
CCSc1nnc(-c2ccc(Cl)cc2)c2ccccc12 -23%
Brc1ccccc1OCCOCCOc1cccc2cccnc12 -2.81%
CC(=O)Nc1ccc(NC(=O)C2CCN(S(=O)(=O)c3cccc4nonc34)CC2)cc1 -5.83%
COCC(=O)N1CCC2(CCCN(C(=O)Nc3ccc(OC)cc3)C2)CC1 7.58%
Cc1noc(C)c1-c1nccc(N2CCN(C)CC2)n1 -12.7%
CO[C@@H]1COC(=O)C/C=C\[C@H](C)[C@@H](NS(=O)(=O)c2ccc(C)cc2)COC(=O)C/C=C\[C@@H]1C 1.88% [at 11.4 µM] and 8.18% [at 11.4 µM]
COc1ccccc1CCn1c(=O)c(-c2cn(C)c3ccccc23)nc2cncnc21 -10.1%
CCC(O)CNc1nc(-n2nc(C)cc2C)nc2sc3c(c12)CC(C)(C)OC3 (stereo unspecified) -8.4%
COc1cc(NC(=S)Nc2ccc(S(=O)(=O)N3CCOCC3)cc2)cc(OC)c1OC -17.6%
Cc1ccc(Oc2cc(N3CCOCC3)nc(-c3ccccc3)n2)cc1 -11.2%
c1cncc(-c2cncnc2NC2CCNCC2)c1 -6.86%
C/C=C\C1=C(CO)C(=O)C2O[C@]2(CC=C(C)C)C1=O (stereo partly specified) 0.497% [at 11.4 µM]
CSc1ccc2nnc(-c3cccc(F)c3)n2n1 -6.36%
CC(C)[C@H](NC(=O)OCc1ccccc1)C(=O)N[C@H](C=O)Cc1ccccc1 (Cbz-Val-Phe-aldehyde) -11.9%
COC(=O)[C@@]1(Cc2ccccc2)[C@H]2c3cc(C(=O)N4CCCC4)n(Cc4ccc(S(C)(=O)=O)cc4)c3C[C@H]2CN1C(=O)c1ccccc1 -14.3%
Cc1[nH]n(C(C)(C)C)c(=O)c1Sc1ccc(Cl)cc1 -25.3%
Nc1nc(SCc2ccccc2)c2ncn(Cc3ccccc3)c2n1 9.39% [at 11.4 µM]
CC(=O)N[C@@H](Cc1c[nH]c2ccccc12)C(=O)OCc1cc(C(F)(F)F)cc(C(F)(F)F)c1 17.4%
CCC(=O)O[C@@]1(C(=O)SCF)[C@@H](C)C[C@H]2[C@@H]3C[C@@H](F)C4=CC(=O)C=C[C@@]4(C)[C@]3(F)[C@@H](O)C[C@]21C -10.4% [at 25.6 µM]
CCOc1ccc(/C=N/Nc2nc(N3CCCC3)nc(N3CCCC3)n2)cc1OC -3.09%
CC(=O)NCCNc1cc(-c2ccccc2CN(C)C)ncn1 9.47%
CCSc1nnc(-c2ccccc2NC(C)=O)c(=O)[nH]1 -26.1%
COc1ccc(C(=O)CN2C(=O)NC(C)(c3ccccc3)C2=O)cc1OC (stereo unspecified) 29.8%
N#CCCn1c(=O)c(-c2cccc(C#N)c2)nc2cnc(N3CCOCC3)nc21 -0.118%
O=C(Nc1cccc(F)c1)N1CC[C@@]2(CCCN(C(=O)c3cc(C(F)(F)F)cc(C(F)(F)F)c3)C2)C1 0.812%
COc1ccc(C2C(C#N)=C(N)OC3=C2C(=O)CC(C)(C)C3)c([N+](=O)[O-])c1OC (stereo unspecified) -0.502%
CCc1nnc(NC(=O)c2c(C)nn(-c3ccccc3)c2Cl)s1 -17.9%
CC(C)(C)C(=O)N(CCN(C(=O)C(C)(C)C)c1ccccc1)c1ccccc1 11.6%
N[C@@H](Cc1c[nH]c2ccc([N+](=O)[O-])cc12)C(=O)O 4.93% [at 11.4 µM]
C/C(=N/O)[C@@H]1C[C@H](CC(=O)O)C1(C)C -1.22% [at 11.4 µM]
COC(=O)c1cc(NC(=O)N2c3ccccc3Sc3ccccc32)cc(C(=O)OC)c1 5.22%
CCOC(=O)c1cnc(-c2ccccc2)nc1Oc1ccccc1 3.05%
Cc1ccc(-n2nc3c(c2NC(=O)c2cccs2)CSC3)cc1 5.05%
CCOCC(=O)Nc1cc(C(=O)Nc2cccc(C)c2C)ccc1Cl 16.8%
S=C(Nc1ccc2c(c1)Cc1ccccc1-2)Nc1ccc2c(c1)Cc1ccccc1-2 1.03% [at 11.4 µM]

AC50, active:
CCCCCNCc1cccc(Br)c1 2 µM
COc1cc(COc2cc(N)c(Cl)cc2C(=O)CCC2CCN(CCNS(C)(=O)=O)CC2)cc(OC)c1 0.794 µM
CCCCN1CCC(n2c(=O)[nH]c3ccccc32)CC1 3.16 µM
COc1cccc(C2=NOC(C(=O)NCc3ccccc3)C2)c1 (stereo unspecified) 12.6 µM
CN(C)Cc1ccccc1-c1cc(NCc2cccs2)ncn1 2 µM
O=C(NCCCn1ccnc1)c1ccc(Br)c(S(=O)(=O)N2CCOCC2)c1 0.316 µM
CC(C)CN1CCC2(CC1)CCN(S(=O)(=O)c1ccccc1)CC2 1 µM
C=CCn1c(Cc2c[nH]c3ccccc23)nnc1SCC(=O)NCc1ccccc1 15.8 µM
O=C(CCCN1CC=C(n2c(=O)[nH]c3ccccc32)CC1)c1ccc(F)cc1 3.16 µM
O=C(CSCc1cccc(Br)c1)N/N=C/c1ccc2c(c1)OCO2 2 µM
COCC(=O)N1CCC[C@@]2(CCN(Cc3ccccc3OC)C2)C1 6.31 µM
CN(C)C(=O)c1ccc(-c2ccc3ncnc(Nc4ccc(F)cc4)c3c2)cc1 10 µM
O=C(c1cnccn1)N1CCC[C@@]2(CCN(C(c3ccccc3)c3ccccc3)C2)C1 10 µM
Nc1ccccc1Nc1ccccc1 22.4 µM

Source: PubChem BioAssay AID1851 (National Center for Advancing Translational Sciences (NCATS), 2009)
